This is an account of results in the supplement of paper PMC12067093, “Discovery and optimisation of a covalent ligand for TRIM25 and its application to targeted protein ubiquitination” (Chemical Science, 2025).

Compound in the experiment: Cc1cc(ccc1-c1ccccc1)C(=O)N1CCCN(CC1)C(=O)CCl [compound 10]
Briefly: probe-labelled cysteine peptide fold change vs DMSO (competition) (log2 fold change); higher = less target engagement (more negative = stronger competition). To be noted: THP-1, incubation time: 4 h.

Of roughly 21,000 targets only a part is listed; those with the largest changes were picked by preference.
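Note: competitive profiling in live THP-1 cells: cysteine peptides tagged with an iodoacetamide desthiobiotin (IA-DTB) probe, intensity after compound treatment relative to DMSO-treated cells.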

Sequence of UniProt P16885 (P16885 whole entry, looked up): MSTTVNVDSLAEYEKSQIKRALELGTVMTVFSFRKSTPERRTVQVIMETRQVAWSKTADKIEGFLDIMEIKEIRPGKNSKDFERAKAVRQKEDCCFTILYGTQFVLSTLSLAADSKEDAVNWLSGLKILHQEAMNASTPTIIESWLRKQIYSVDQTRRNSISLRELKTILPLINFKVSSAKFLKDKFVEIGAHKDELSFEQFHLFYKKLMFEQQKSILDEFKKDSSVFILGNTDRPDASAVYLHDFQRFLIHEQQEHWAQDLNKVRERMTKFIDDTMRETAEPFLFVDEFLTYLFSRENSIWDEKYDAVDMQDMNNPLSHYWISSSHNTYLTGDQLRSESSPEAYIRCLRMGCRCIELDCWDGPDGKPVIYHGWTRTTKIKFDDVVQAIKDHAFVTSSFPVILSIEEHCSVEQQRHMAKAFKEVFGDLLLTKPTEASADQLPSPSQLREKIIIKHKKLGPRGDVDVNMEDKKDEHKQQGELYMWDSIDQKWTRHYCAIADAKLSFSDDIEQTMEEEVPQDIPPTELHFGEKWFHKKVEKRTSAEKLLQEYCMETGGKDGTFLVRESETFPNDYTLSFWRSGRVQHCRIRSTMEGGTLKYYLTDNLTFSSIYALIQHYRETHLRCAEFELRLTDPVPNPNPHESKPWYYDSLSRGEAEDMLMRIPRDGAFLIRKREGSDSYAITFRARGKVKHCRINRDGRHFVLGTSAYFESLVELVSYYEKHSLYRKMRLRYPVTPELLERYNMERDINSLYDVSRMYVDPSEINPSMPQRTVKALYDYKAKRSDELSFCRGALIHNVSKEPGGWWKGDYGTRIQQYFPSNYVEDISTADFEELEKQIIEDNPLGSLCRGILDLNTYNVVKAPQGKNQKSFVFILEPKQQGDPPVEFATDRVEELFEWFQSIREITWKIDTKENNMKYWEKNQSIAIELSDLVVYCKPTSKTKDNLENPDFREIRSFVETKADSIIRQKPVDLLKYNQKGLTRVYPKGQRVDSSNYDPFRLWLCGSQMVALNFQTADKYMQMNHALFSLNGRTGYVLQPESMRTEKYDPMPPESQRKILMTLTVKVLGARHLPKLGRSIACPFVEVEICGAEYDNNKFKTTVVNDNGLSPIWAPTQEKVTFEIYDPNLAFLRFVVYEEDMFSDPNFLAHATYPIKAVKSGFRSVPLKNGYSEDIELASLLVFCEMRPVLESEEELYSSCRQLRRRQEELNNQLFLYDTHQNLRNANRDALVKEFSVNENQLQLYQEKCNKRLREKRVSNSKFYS
Sequence of UniProt Q15365 (Q15365 whole entry, looked up): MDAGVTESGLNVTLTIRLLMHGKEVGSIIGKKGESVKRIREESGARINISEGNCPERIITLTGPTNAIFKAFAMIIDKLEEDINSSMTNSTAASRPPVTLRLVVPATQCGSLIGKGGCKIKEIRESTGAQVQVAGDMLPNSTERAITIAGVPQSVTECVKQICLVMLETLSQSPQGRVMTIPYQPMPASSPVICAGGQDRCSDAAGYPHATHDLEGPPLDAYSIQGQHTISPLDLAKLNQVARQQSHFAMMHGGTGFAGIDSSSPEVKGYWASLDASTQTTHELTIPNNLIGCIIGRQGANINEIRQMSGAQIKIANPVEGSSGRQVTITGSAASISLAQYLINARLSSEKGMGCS
Sequence of UniProt Q86YH6 (Q86YH6 whole entry): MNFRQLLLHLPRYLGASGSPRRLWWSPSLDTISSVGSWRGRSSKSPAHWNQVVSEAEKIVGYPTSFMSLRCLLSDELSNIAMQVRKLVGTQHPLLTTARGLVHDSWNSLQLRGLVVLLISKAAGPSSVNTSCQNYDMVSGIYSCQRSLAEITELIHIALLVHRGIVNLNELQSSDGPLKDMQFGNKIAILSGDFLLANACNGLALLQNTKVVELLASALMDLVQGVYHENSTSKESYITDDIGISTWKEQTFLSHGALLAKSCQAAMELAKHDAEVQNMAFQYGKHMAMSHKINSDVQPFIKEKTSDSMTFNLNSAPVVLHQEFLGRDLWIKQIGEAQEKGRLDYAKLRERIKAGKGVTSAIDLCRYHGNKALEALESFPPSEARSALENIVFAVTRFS
Sequence of UniProt P50479 (P50479 whole entry, looked up): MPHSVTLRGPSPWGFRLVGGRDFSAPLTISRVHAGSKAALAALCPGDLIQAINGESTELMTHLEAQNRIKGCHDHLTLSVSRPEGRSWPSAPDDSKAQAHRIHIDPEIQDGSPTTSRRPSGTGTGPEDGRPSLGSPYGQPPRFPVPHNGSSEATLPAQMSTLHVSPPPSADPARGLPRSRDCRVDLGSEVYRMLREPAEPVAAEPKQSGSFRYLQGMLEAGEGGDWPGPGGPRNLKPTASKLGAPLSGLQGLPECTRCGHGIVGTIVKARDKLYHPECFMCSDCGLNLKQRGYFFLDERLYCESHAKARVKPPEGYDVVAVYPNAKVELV
Sequence of UniProt P48739 (P48739 whole entry): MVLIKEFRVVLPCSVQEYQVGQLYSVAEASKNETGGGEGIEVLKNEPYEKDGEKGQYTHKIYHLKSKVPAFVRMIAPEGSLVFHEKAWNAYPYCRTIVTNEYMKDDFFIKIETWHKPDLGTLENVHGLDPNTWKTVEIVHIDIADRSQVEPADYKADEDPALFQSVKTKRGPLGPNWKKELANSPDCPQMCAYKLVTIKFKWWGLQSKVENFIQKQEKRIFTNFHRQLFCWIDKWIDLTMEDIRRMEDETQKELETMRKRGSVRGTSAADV
Sequence of UniProt P05166 (P05166 whole entry, looked up): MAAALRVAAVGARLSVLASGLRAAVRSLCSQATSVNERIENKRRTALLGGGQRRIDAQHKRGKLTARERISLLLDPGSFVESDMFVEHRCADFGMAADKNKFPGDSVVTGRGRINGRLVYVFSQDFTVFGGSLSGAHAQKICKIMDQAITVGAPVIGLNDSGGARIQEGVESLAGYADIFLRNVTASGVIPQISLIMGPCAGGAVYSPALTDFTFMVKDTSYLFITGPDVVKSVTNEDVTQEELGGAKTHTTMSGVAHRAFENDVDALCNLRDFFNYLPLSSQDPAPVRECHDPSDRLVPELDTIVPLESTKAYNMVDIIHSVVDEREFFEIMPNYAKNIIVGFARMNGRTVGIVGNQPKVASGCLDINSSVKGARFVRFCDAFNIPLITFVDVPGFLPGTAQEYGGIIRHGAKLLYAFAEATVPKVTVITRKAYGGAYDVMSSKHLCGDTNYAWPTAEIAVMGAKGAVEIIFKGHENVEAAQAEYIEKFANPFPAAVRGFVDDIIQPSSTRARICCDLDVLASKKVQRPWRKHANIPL
Sequence of UniProt Q7RTV0 (Q7RTV0 whole entry, looked up): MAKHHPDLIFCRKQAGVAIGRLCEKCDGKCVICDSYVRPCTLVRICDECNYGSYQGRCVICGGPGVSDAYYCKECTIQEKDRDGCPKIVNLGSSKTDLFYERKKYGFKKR
Sequence of UniProt Q8TCU6 (Q8TCU6 whole entry, looked up): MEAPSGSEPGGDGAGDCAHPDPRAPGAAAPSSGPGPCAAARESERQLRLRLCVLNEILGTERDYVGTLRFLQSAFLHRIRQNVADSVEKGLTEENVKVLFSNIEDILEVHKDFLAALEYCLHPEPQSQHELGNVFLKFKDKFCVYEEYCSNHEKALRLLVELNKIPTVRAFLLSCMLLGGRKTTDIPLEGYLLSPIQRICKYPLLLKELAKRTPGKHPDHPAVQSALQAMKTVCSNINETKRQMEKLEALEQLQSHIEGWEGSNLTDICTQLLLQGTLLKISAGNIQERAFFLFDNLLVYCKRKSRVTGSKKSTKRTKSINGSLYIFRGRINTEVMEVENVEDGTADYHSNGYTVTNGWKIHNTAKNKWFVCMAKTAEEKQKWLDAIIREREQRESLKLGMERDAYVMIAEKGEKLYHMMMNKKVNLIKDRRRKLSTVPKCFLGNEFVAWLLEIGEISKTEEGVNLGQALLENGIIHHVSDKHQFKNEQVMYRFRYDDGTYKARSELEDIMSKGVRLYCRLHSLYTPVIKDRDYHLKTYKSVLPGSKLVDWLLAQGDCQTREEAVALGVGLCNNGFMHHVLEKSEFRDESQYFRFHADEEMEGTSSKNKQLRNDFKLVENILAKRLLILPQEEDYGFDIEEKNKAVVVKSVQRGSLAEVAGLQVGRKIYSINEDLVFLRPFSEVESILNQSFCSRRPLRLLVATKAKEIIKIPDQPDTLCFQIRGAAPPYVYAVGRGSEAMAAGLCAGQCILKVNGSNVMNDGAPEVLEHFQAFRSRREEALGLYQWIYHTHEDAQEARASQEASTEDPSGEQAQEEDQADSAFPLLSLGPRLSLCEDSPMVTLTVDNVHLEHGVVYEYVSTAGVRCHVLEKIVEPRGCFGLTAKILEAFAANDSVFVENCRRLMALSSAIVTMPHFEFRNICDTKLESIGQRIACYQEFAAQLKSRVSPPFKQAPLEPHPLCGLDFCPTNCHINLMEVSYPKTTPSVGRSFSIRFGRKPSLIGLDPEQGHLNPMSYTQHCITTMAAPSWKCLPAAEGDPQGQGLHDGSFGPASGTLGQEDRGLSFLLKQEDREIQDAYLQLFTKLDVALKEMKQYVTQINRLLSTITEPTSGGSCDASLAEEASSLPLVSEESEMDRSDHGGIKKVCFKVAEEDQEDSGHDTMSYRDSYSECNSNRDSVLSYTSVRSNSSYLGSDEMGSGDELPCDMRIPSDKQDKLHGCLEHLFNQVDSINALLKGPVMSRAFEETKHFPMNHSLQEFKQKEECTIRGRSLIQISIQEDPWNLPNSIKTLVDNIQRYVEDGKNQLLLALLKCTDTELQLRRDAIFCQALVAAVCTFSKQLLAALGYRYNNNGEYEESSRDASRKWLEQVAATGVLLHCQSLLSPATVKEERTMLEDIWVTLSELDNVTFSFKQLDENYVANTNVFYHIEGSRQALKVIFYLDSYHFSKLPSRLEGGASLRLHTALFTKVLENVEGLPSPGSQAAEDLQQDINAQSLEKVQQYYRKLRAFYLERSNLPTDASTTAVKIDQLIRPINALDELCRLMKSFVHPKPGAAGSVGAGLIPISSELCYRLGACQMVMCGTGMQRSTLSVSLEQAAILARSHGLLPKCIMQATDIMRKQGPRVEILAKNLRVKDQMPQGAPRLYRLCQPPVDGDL

For the target “PCBP2_Q15366_158_AITIAGIPQSIIECVK (UniProt Q15366)”, the “probe-labelled cysteine peptide fold change” value by setting is: (10 µM) 0.149; (50 µM) -0.0185.

For the target “PHF5A_Q7RTV0_46_ICDECNYGSYQGR (UniProt Q7RTV0)”, the “probe-labelled cysteine peptide fold change” value runs as follows: (10 µM) -0.00469; (50 µM) -0.327.

As to “PITPNB_P48739_13_VVLPCSVQEYQVGQLYSVAEASK (UniProt P48739)”, the “probe-labelled cysteine peptide fold change” value by setting is: (10 µM) -0.0113; (50 µM) 0.103.

On to “POFUT1_Q9H488_249_NACAMLK (UniProt Q9H488)”, for which the “probe-labelled cysteine peptide fold change” value by setting is: (10 µM) -0.308; (50 µM) -0.164.

For “PCBP1_Q15365_158_AITIAGVPQSVTECVK (UniProt Q15365)”, the “probe-labelled cysteine peptide fold change” value runs as follows: (10 µM) 0.332; (50 µM) -0.0314.

With “PML_P29590_140+143_ESADFWCFECEQLLCAK (UniProt P29590)”, the “probe-labelled cysteine peptide fold change” value is, setting by setting: (10 µM) 0.0944; (50 µM) -0.116.

Consider “PCDH17_O14917_335_DLGPNPIPAHCK (UniProt O14917)”, for which the “probe-labelled cysteine peptide fold change” value by setting is: (10 µM) -0.0867; (50 µM) -0.403.

With “PDLIM4_P50479_258_CGHGIVGTIVK (UniProt P50479)”, the “probe-labelled cysteine peptide fold change” value (10 µM) was -0.0847 and the “probe-labelled cysteine peptide fold change” value (50 µM) is -0.546.

Take “PECAM1_P16284_109_CTVIVNNK (UniProt P16284)”: the “probe-labelled cysteine peptide fold change” value is, setting by setting: (10 µM) 0.0288; (50 µM) 0.348.

As to “PLCG2_P16885_791_SDELSFCR (UniProt P16885)”, the “probe-labelled cysteine peptide fold change” value by setting is: (10 µM) -0.0321; (50 µM) -0.0713.

For “PREX1_Q8TCU6_1173_DSYSECNSNR (UniProt Q8TCU6)”, the “probe-labelled cysteine peptide fold change” value was found to be 0.634 (10 µM) and 1.39 (50 µM).

Turning to “PCCB_P05166_291_DFFNYLPLSSQDPAPVRECHDPSDR (UniProt P05166)”, the “probe-labelled cysteine peptide fold change” value is -0.474 (10 µM) and -0.454 (50 µM).

For the target “PPP2R2D_Q66LE6_245_SFNIVDIKPANMEELTEVITAAEFHPHQCNVFVYSSSK (UniProt Q66LE6)”, the “probe-labelled cysteine peptide fold change” value reads like this: (10 µM) -0.00789; (50 µM) -0.502.

Turning to “PDSS2_Q86YH6_71_CLLSDELSNIAMQVR (UniProt Q86YH6)”, the “probe-labelled cysteine peptide fold change” value reads like this: (10 µM) -0.424; (50 µM) -2.09.
